From PubChem BioAssay AID2104 (National Center for Advancing Translational Sciences (NCATS), 2009) come the findings set out here.

Structures are written as SMILES. Inconclusive results are not listed. The source made the active and inactive calls. The call rests on the fitted dose curve.

For the assay, the target named is Thyrotropin receptor (Homo sapiens) (UniProt P16473). The assay can be described thus: Secondary Concentration-Response Assay for Agonists of the Thyroid Stimulating Hormone Receptor: ELISA Activity Detection. The settings on record: HEK293-TSHR cells, cAMP ELISA luminescence, 1 h. The text has this: NIH Chemical Genomics Center [NCGC] NIH Molecular Libraries Screening Centers Network [MLSCN] MLSCN Grant: 1 X01 MH080680-01 PI Name: Dr. Marvin Gershengorn, NIH NCGC Assay Overview: Confirmation of Thyroid Stimulating Hormone Receptor Agonists TSH is an alpha/beta heterodimeric glycoprotein hormone secreted from the anterior pituitary gland which belongs to the glycoprotein hormone family. The actions of TSH are mediated by a seven-transmembrane receptor, which upon TSH binding couples preferentially to the G-alpha (s) protein (Gs), resulting in activation of adenylate cyclase and increase in cyclic adenosine 3', 5' monophosphate (cAMP). The TSH receptor (THSR) is mainly expressed in thyroid follicular cells and regulates their growth and function. Recombinant TSH is used to activate TSHR in patients with thyroid cancer receiving thyroid hormone suppression therapy and to screen for residual tumor after surgery, but it is expensive and must be administered intramuscularly. An orally active small molecule TSHR agonist would serve as an invaluable research tool for studying TSHR pharmacology and physiology, and would have multiple advantages in therapeutic settings. However, no selective small molecule agonist of the TSH receptor exists, and no small molecule screen for TSHR agonists has ever been reported. A confirmatory assay of putative TSHR agonists was conducted on a HEK 293 cell line stably expressing the TSHR, using an orthogonal detection technology to measure cAMP stimulation: an ELISA based cAMP competition assay using cAMP-Screen Direct System (Applied Biosystems, Foster City , CA).
Sequence of Thyrotropin receptor (Homo sapiens) (P16473 whole entry, looked up): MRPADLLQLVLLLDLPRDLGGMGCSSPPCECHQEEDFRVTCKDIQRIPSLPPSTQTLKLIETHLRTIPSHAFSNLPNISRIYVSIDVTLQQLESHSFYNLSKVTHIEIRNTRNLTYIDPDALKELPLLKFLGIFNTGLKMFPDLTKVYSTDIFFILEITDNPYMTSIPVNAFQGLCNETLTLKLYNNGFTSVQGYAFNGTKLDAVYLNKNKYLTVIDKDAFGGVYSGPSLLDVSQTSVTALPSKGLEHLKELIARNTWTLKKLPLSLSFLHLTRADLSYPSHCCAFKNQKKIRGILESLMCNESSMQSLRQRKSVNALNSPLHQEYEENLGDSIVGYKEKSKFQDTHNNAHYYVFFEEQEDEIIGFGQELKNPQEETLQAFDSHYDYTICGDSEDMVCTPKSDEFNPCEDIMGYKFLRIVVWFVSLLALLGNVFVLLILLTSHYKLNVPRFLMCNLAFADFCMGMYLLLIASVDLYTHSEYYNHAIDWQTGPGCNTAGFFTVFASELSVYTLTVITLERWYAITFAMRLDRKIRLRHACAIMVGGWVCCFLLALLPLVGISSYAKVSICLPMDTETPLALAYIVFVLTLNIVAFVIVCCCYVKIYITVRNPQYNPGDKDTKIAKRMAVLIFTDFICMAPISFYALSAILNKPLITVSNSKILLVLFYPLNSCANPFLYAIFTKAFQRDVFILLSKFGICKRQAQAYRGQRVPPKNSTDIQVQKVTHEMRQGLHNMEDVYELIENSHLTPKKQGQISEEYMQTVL
NCGC Assay Protocol Summary: HEK 293 cells expressing TSHR were cultured for 24 h before incubation for 1 h in serum-free DMEM containing 1 mM 3-isobutyl-1-methylxanthine (IBMX) (SIGMA) and small molecule ligands in a humidified 5% CO2 incubator at 37C. Following aspiration of the medium, cells were lysed using lysis buffer of the cAMP-Screen DirectTM System (Applied Biosystems). The cAMP content of the cell lysate was determined using the method described in the manufacturer#s protocol. An enzyme substrate with a luminescent enhancer generates glow light emission kinetics. Light signal intensity, which is inversely proportional to the cAMP level in the sample, is measured in a luminometer (Perkin Elmer, 1420 Multilabel, Victor 3) for 3 seconds/well 30 min after substrate addition. Potencies (i.e., EC50) of the ligands were obtained from dose-response curves by data analysis with GraphPad Prism 4 software for Windows.
Background: ELISA stands for enzyme-linked immunosorbent assay.
For the molecule `COc1ccc(C2Nc3ccccc3C(=O)N2Cc2ccco2)cc1COc1ccccc1` (stereo unspecified), the outcome was inactive. Turning to `COc1ccc(C2Nc3ccccc3C(=O)N2CCc2ccccc2)cc1COc1ccc(NC(C)=O)cc1` (stereo unspecified), the Potency is 430 nM (active). Still for that read-out and setting: the figure for `COc1ccc(C2Nc3ccc(O)cc3C(=O)N2Cc2ccccc2)cc1COc1ccc(NC(C)=O)cc1` (stereo unspecified) is 330 nM (active). With `COCc1cc(C2Nc3ccccc3C(=O)N2Cc2ccccc2)ccc1OC` (stereo unspecified), the outcome was inactive. On to `COc1ccc(C2Nc3cccc(O)c3C(=O)N2Cc2ccccc2)cc1COc1ccc(NC(C)=O)cc1` (stereo unspecified), for which the Potency is 90 nM (active). Same read-out and setting: the figure for `CCCCN1C(=O)c2ccccc2NC1c1ccc(OC)c(COc2ccc(NC(C)=O)cc2)c1` (stereo unspecified) is 830 nM (active). Regarding `COc1ccc(C2Nc3ccccc3C(=O)N2CCCN(C)C)cc1COc1ccc(NC(C)=O)cc1` (stereo unspecified), the result was inactive. As for `COc1ccc(-c2nc3ccccc3c(=O)n2Cc2ccco2)cc1COc1ccc(NC(C)=O)cc1`, the Potency was 930 nM (active). With `COc1ccc(C2NC(=O)c3ccccc3N2)cc1COc1ccc(NC(C)=O)cc1` (stereo unspecified), the call was inactive. Still for that read-out and setting: the entry for `COc1ccc(C2Nc3ccccc3C(=O)N2CCO)cc1COc1ccc(NC(C)=O)cc1` (stereo unspecified) is “inactive”.

Regarding `COc1ccc(-c2nc3cccc(O)c3c(=O)n2Cc2ccccc2)cc1COc1ccc(NC(C)=O)cc1`, the Potency was 550 nM (active). The same measure, in the same setting: the figure for `COc1ccc(C2Nc3cccc(F)c3C(=O)N2Cc2ccccc2)cc1COc1ccc(NC(C)=O)cc1` (stereo unspecified) is 280 nM (active); for `COc1ccc(C2Nc3ccccc3C(=O)N2Cc2ccccc2)cc1COc1ccc(NC(C)=O)cc1` (stereo unspecified) it is 290 nM (active).

Regarding `COc1ccc(C2Nc3cccc(NS(C)(=O)=O)c3C(=O)N2Cc2ccccc2)cc1COc1ccc(NC(C)=O)cc1` (stereo unspecified), the Potency is 980 nM (active). For `O=C1c2ccccc2NC(c2ccccc2)N1Cc1ccco1` (stereo unspecified), the molecule was classed as inactive. Same read-out and setting: the entry for `COc1ccc(C2Nc3ccccc3C(=O)N2Cc2ccccc2)cc1COc1ccc(C#N)cc1` (stereo unspecified) is “inactive”. Regarding `COc1ccc(C2Nc3cccc(O)c3C(=O)N2Cc2ccccc2)cc1CSc1ccc(NC(C)=O)cc1` (stereo unspecified), the Potency is 18 nM (active). Regarding `COc1ccc(C2Nc3cccc(O)c3C(=O)N2Cc2ccccc2)cc1` (stereo unspecified), the result was inactive. Turning to `COc1ccc(C2Nc3ccccc3C(=O)N2Cc2ccccc2)cc1CSc1ccc(NC(C)=O)cc1` (stereo unspecified), the Potency was 80 nM (active). As to `COc1ccc(C2Nc3ccccc3C(=O)N2Cc2ccccc2)cc1COc1cccc(F)c1` (stereo unspecified), the result was inactive. `COc1ccc(-c2nc3ccccc3c(=O)n2Cc2ccccc2)cc1COc1ccc(NC(C)=O)cc1`: the Potency was 960 nM (active).
